We go through 14 compounds from the supplement of paper PMC9588786.

Molecules are shown by their SMILES. ± gives the standard deviation of the averaged measurements.
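Note: viability read as CCK-8 absorbance at 450 nm in cells co-exposed to the GPX4 inhibitor RSL3, relative to a 0.01% DMSO vehicle control.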

The test system of this test is HT-1080. Description: relative cell viability with RSL3 co-treatment (fraction of control); higher = stronger protection from RSL3-induced ferroptosis (higher viability). The following applies: 10 µM.
As to `CCN1CCN(Cc2ccc(C(=O)Nc3ccc(C)c(Oc4ccc5c(c4)CC(=O)N5)c3)cc2C(F)(F)F)CC1`, the relative cell viability is 0.46 ± 0.046.

Turning to `CC(C)(C)c1nc(-c2cccc(NS(=O)(=O)c3c(F)cccc3F)c2F)c(-c2ccnc(N)n2)s1`, the relative cell viability stood at 0.577 ± 0.11.

`COc1cc2nccc(Oc3ccc(NC(=O)NC4CC4)c(Cl)c3)c2cc1C(N)=O` [Lenvatinib (E7080)]: the relative cell viability stood at 0.56 ± 0.12.

Regarding `CS(=O)(=O)CCNCc1ccc(-c2ccc3ncnc(Nc4ccc(OCc5cccc(F)c5)c(Cl)c4)c3c2)o1` [Lapatinib], the relative cell viability is 1.21 ± 0.064.

`COc1cccc(-c2cc(=O)c3ccccc3o2)c1N`: the relative cell viability is 0.717 ± 0.064.

Take `O=C(O)[C@]1(Cc2cccc(Nc3nccs3)n2)CC[C@@H](Oc2cccc(Cl)c2F)CC1`: the relative cell viability was determined as 1.02 ± 0.14.

For `NC(=O)c1ccc(N(C(N)=O)c2c(F)cccc2F)nc1-c1ccc(F)cc1F`, the relative cell viability is 0.733 ± 0.042.

`Cn1cnc2c(F)c(Nc3ccc(Br)cc3F)c(C(=O)NOCCO)cc21`: the relative cell viability is 0.827 ± 0.097.

Turning to `COc1cc2nccc(Oc3ccc(NC(=O)Nc4cc(C)on4)c(Cl)c3)c2cc1OC` [Tivozanib (AV-951)], the relative cell viability was 0.23 ± 0.11.

Consider `COc1cc2c(c(OC)c1OC)-c1c(cc3c(c1OC)OCO3)CC(C)C(C)C2` (centres undefined) [Schisandrin B (Sch B)], for which the relative cell viability is 1.01 ± 0.17.

With `O=C1NCCc2[nH]c(-c3ccncc3)cc21`, the relative cell viability was 0.69 ± 0.04.

With `CC[C@@](C)(Nc1ccnc(-c2c[nH]c3ncccc23)n1)C(=O)NCC(F)(F)F` [Decernotinib (VX-509)], the relative cell viability came to 0.823 ± 0.042.

As for `CS(=O)(=O)N1CCc2c(-c3cnc(N)nc3)nc(N3CCOCC3)nc21`, the relative cell viability was determined as 0.85 ± 0.061.

In the case of `Cc1ccccc1CN1C2=NCCN2C(=O)C2=C1CCN(Cc1ccccc1)C2` [TIC10 Analogue], the relative cell viability stood at 0.62 ± 0.079.
